In test [1] the target is Albumin (Bos taurus) (UniProt P02769). Kind of test: bovine serum albumin binders on microarray, profiling panel, artefact control for SMM control protein annotation, biochemical, small-molecule microarray, Alexa647 label, 635/667 nm fluorescence (AID 1118).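 Further: score merges 667 nm emission intensity and signal-to-noise per printed compound spot.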 To be noted: BSA-A647 binding, fluorescence 635 nm, higher = more signal.
The nature of test [2]: small-molecule microarray binders of probe aXIP, primary screen, biochemical, NeuroSMM set, 635/667 nm fluorescence (AID 1119).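 Further: probe is the protein aXip251-270 applied at 1 µg/mL to compound-printed slides; binding of probe to printed compounds measured as 667 nm fluorescence plus signal to noise.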 To be noted: higher = more signal, called active from +8 up or from −8 down.
Test [3] is described as follows: small-molecule binders of probe aNOTCH3, primary screen, biochemical, small-molecule microarray, 635/667 nm fluorescence (AID 1120).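 Further: probe is a biotin-tagged antibody raised against NOTCH3 rather than NOTCH3 protein; score merges spot fluorescence near 667 nm with spot signal to noise.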 Conditions: higher = more signal.
Test [4] is described as follows: small-molecule binders of probe aNOTCH2, primary screen, biochemical, small-molecule microarray, 635/667 nm fluorescence (AID 1121).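 Further: score merges feature fluorescence read at 667 nm with its signal to noise.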 Conditions: higher = more signal.
Test [5] has as its target Carbonic anhydrase 2 (Homo sapiens) (UniProt P00918). Nature of the test: CAII small-molecule binders, profiling panel, biochemical, small-molecule microarray, Alexa647-labelled CAII (AID 1122). To be noted: CAII-A647 binding fluorescence, higher = more signal.
Test [6] in a line: COS7 lysate on small-molecule microarray, probe aHis, 635 nm (AID 1123).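 Further: z-score combines 667nm fluorescence intensity with signal-to-noise per printed compound spot.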 Conditions: COS7 cell lysate, fluorescence, higher = more signal.
Test [7] can be described thus: compound binding in COS7 lysate, probe aLAP1, primary screen, cell lysate, small-molecule microarray (AID 1124).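 Further: lysate comes from COS7 cells expressing LAP1 and is applied at 0.3 µg/mL; score merges spot fluorescence near 667 nm with signal-to-noise over triplicate slides.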 Conditions: probe aLAP1, fluorescence, higher = more signal.
Test [8] relates to Sam68 (KHDRBS1). Kind of test: Sam68 small-molecule binders, primary screen, biochemical, small-molecule microarray, 635 nm fluorescence (AID 1125).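 Further: score merges 667 nm channel intensity with signal to noise over triplicate slides.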 To be noted: small-molecule microarray binding, higher = more signal.
Test [9] has as its system Chordin-like protein 2 (CHRDL2). Nature of the test: CHRDL2 small-molecule binders, primary screen, biochemical, small-molecule microarray, 635 nm fluorescence (AID 1126).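 Further: printed compound slides probed with Chrdl2 protein at 4 µg/mL for 1 h at 4 C; score merges 667 nm emission intensity with signal to noise over three replicate slides.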 To be noted: small-molecule microarray binding, fluorescence 635 nm; higher = more signal.
For test [10], the target named is Concanavalin-A (Canavalia ensiformis) (UniProt P02866). Nature of the test: ConA small-molecule binders, primary screen, artefact control for SMM control protein annotation, biochemical, small-molecule microarray, Alexa647 label, 635 nm (AID 1127).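 Further: z combines 667 nm emission intensity with signal-to-noise across three replicate slides.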 To be noted: ConA-A647 binding fluorescence, higher = more signal.
Test [11] is described as follows: anti-His antibody binders, primary screen, artefact control for SMM control protein annotation, biochemical, small-molecule microarray, 635 nm fluorescence (AID 1128).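 Further: score merges feature fluorescence with signal-to-noise for each printed compound spot.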 Conditions: anti-His Alexa647 antibody binding, higher = more signal.
For test [12], the system named is Human papillomavirus type 1a E7 protein (residues 1-88). Kind of test: HPV1a E7 small-molecule binders, primary screen, biochemical, small-molecule microarray, residues 1-88, 635 nm (AID 1129). To be noted: small-molecule microarray binding, fluorescence 635 nm; higher = more signal.
For test [13], the target named is Focal adhesion kinase 1 (Homo sapiens) (UniProt Q05397). Kind of test: small-molecule microarray binders of FAK, primary screen, biochemical, 635/667 nm fluorescence, BSA, DTT (AID 1130).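 Further: composite of spot emission at 667 nm and signal to noise over triplicate slides.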 To be noted: PTK2 binding, 635 nm fluorescence, higher = more signal.
The subject of test [14] is Fibrinogen (Alexa647-labelled). Nature of the test: fibrinogen binders on compound microarrays, profiling panel, artefact control for SMM control-protein annotation, biochemical, small-molecule microarray, 635/667 nm fluorescence (AID 1131).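 Further: z-score merges 667 nm fluorescence with per-spot signal-to-noise over triplicate slides.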 To be noted: fibrinogen-A647 binding fluorescence, higher = more signal.
Test [15] addresses Follistatin (Homo sapiens) (UniProt P19883). Nature of the test: follistatin binders on small-molecule microarrays, primary screen, biochemical, small-molecule microarray, 635/667 nm fluorescence (AID 1132). To be noted: FST binding, 635 nm fluorescence, higher = more signal.
The target in test [16] is Fibroblast growth factor 2 (Homo sapiens) (UniProt P09038). Nature of the test: FGF2 binders on small-molecule microarrays, primary screen, biochemical, small-molecule microarray, 635/667 nm fluorescence (AID 1133). To be noted: small-molecule microarray binding, FGF2, fluorescence 635/667; higher = more signal.
Test [17] in a line: mitochondrial membrane potential change in A549 cells, profiling panel, cell-based, JC-1 fluorescence, basal, 24 h, 100 nL (AID 1138).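 Further: A549 lung adenocarcinoma cells under basal conditions with no added stimulus; test concentration not given here.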 Conditions: higher = more signal.
Test [18] relates to Lefty1. Kind of test: Lefty1 binders on small-molecule microarrays, primary screen, biochemical, small-molecule microarray, 635/667 nm fluorescence (AID 1139). To be noted: small-molecule microarray binding, fluorescence 635/667; higher = more signal.
The test system of test [19] is wheat germ agglutinin (Triticum aestivum), Alexa647-labelled. Nature of the test: wheat germ agglutinin binders on compound microarrays, profiling panel, artefact control for SMM control-protein annotation, biochemical, small-molecule microarray, 635/667 nm fluorescence (AID 1140).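 Further: score merges 667 nm feature emission with signal to noise over triplicate slides.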 To be noted: WGA-A647 binding, 635 nm fluorescence, higher = more signal.
The target in test [20] is Luciferin 4-monooxygenase (Photinus pyralis) (UniProt P08659). Kind of test: firefly luciferase enzyme inhibitors, primary screen, biochemical, luminescence, purified enzyme, 2006 set (AID 1141).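 Further: cell-free assay with purified firefly luciferase at 100 ng per well in PBS; test concentration not given here.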 Conditions: SteadyGlo luminescence, 30 min, higher = more signal, called active from +8 up or from −8 down.

Molecules are shown by their SMILES. The source made the active and inactive calls.

Fibroblast growth factor 2 (Homo sapiens), sequence (P09038 whole entry, looked up): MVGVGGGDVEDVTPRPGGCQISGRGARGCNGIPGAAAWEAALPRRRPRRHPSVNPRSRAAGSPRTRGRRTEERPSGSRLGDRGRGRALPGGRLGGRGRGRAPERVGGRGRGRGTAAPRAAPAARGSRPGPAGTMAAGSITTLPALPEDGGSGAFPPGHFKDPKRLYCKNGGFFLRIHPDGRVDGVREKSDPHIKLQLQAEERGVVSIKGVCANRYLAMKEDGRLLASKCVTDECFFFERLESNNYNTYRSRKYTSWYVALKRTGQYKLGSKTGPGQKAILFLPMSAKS
Concanavalin-A (Canavalia ensiformis), sequence (P02866 whole entry, looked up): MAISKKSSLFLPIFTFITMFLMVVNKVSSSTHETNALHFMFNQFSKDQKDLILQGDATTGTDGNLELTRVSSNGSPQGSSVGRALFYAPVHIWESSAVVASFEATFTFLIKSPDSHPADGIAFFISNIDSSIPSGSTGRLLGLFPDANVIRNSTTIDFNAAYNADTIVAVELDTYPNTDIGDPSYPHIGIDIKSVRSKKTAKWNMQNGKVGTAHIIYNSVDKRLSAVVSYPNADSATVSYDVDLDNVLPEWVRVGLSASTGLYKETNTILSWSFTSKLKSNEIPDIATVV
Focal adhesion kinase 1 (Homo sapiens), sequence (Q05397 whole entry, looked up): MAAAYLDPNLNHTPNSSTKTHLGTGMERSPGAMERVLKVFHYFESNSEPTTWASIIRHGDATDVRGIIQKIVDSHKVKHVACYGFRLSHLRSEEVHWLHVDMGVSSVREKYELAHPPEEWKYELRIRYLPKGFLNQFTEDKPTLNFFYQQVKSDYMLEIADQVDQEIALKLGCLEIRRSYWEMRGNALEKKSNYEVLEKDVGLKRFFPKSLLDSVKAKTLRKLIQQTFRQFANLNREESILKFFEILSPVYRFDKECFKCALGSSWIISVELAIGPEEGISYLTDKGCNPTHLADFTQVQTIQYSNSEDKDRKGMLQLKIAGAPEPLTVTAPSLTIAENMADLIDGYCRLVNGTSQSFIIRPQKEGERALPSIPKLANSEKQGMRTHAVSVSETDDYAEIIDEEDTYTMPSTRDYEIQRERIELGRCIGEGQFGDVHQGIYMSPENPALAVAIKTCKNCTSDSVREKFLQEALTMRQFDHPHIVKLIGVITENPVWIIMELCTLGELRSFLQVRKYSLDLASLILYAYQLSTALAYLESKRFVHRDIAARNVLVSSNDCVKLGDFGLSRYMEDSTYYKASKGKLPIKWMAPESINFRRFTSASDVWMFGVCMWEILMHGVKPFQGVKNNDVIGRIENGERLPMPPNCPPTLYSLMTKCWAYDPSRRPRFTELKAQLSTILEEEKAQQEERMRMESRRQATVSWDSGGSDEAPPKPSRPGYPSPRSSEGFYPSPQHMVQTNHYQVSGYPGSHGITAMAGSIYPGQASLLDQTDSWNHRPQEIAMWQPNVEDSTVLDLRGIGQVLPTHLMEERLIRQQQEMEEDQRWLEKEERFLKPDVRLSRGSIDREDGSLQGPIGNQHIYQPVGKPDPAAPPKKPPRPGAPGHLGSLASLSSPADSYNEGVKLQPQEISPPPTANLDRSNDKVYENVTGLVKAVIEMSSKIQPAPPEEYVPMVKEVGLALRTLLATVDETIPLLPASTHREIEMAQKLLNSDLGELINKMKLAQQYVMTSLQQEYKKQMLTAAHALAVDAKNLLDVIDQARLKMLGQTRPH
Follistatin (Homo sapiens), sequence (P19883 whole entry, looked up): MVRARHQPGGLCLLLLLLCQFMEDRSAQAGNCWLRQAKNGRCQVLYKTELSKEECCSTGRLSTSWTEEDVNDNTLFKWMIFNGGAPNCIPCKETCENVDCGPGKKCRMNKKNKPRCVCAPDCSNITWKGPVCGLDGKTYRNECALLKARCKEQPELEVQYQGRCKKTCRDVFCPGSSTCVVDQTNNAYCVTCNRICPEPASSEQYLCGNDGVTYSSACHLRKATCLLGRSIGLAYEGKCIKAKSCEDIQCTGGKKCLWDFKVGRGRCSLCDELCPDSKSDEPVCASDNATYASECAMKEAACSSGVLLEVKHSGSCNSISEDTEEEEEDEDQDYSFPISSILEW
Luciferin 4-monooxygenase (Photinus pyralis), sequence (P08659 whole entry, looked up): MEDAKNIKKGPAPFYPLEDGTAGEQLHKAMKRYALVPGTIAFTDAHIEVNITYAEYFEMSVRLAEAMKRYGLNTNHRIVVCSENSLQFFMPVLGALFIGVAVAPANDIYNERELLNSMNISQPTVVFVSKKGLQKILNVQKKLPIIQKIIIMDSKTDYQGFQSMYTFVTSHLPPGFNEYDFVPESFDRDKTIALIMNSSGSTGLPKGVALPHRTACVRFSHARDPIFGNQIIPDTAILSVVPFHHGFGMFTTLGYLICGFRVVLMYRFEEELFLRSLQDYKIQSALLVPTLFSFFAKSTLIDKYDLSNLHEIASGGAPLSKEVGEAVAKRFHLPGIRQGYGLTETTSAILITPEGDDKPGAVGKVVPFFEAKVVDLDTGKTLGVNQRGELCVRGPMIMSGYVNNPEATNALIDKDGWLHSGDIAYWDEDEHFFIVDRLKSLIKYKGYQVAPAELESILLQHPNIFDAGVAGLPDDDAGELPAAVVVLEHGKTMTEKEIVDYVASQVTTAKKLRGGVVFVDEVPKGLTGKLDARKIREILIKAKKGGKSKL
Albumin (Bos taurus), sequence (P02769 whole entry, looked up): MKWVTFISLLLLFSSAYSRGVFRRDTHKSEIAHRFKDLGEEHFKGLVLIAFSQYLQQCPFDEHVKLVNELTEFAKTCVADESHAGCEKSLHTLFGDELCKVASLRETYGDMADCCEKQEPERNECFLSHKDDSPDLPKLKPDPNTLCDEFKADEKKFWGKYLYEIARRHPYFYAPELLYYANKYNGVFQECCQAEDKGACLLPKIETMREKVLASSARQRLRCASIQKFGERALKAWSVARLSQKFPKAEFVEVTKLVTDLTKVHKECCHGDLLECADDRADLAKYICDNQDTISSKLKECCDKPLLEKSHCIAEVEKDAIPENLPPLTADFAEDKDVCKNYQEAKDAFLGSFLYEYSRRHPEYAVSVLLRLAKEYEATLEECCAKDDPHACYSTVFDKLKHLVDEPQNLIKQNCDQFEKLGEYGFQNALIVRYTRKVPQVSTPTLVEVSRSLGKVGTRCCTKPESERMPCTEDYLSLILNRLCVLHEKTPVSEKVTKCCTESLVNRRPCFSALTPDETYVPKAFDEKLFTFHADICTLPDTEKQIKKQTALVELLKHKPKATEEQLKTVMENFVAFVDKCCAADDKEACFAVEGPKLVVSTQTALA

As for `[N-]=[N+]=NCc1ccccc1C[C@]1(C(=O)N2CCCCC2)N=C(c2ccc(OCCCO)cc2)O[C@H]1c1ccccc1N=[N+]=[N-]`, the composite z-score was found to be 0.836 in test [1]; 0.194 in test [3]; 0.0097 in [4]; 0.593 in test [5]; 2.45 in test [6]; 0.799 in [7]. The composite z-score in [8] was 1.33; in test [9], -0.518; in test [10], 1.1; in [11], 2.87; in test [12] it was 1.23; in [13], 1.71. Further, the composite z-score in [14] was 0.984; in test [15], 0.887; in test [16], -0.0521; in [18], -0.0342; in test [19], 1. The composite Z-score in [2] was -0.602 (inactive). Moreover, the values for the z-score in test [17] and in test [20] were -0.756 and -9.69 (active), respectively.

For `O=C(NCCN1CCOCC1)C1N=C(c2ccc(OCCCO)cc2)N(c2ccccc2)O1` (stereo not given), the composite z-score in test [1] amounted to 0.439; in test [3] it was 0.0261; in test [4], 0.119; in test [5], 0.835; in [6], 2.79; in test [7] it was 0.908. In addition, the composite z-score in test [8] amounted to 1.3; in test [9], 1.41; in test [10], 0.691; in test [11] it was 1.22; in [12], 1.29; in test [13] it was 0.124. For the same compound, the composite z-score is 0.545 in test [14]; 1.52 in test [15]; 1.58 in test [16]; 0.813 in test [18]; 0.61 in test [19]. Moreover, in [2], the composite Z-score was 0.267 (inactive). Besides, the z-score was 1.23 in test [17] and -8.16 (active) in [20].

As for `CN(C)CCCCCCNC(=O)[C@H]1C[C@H]2C(=O)N3CCC[C@H]3C(=O)N2[C@H]1c1ccc(O)cc1`, the composite z-score in [1] was -0.584; in test [3] it was 0.377; in test [4], -0.0438; in test [5], 0.561; in test [6], 2.04; in test [7], 0.81. For the same compound, the composite z-score was determined as 1.34 in [8]; 1.43 in test [9]; 1.22 in test [10]; 2.74 in [11]; 1.24 in test [12]; 1.03 in [13]. The composite z-score in test [14] came to 0.678; in test [15], 1.34; in [16], 1.48; in test [18], 1.39; in test [19], 0.622. Further, the composite Z-score in test [2] is 0.233 (inactive). In addition, the results for the z-score in [17] and in test [20] were -0.727 and -0.171 (inactive), respectively.

Regarding `CCCC[C@@H]1C[C@H]1[C@@H](NC(=O)C(C)(C)C)c1ccc(C(F)(F)F)cc1`, the composite z-score in test [1] is 0.315; in test [3] it was -0.222; in [4], -0.0986; in [5] it was 0.289; in test [6] it was 0.834; in test [7], 0.0265. The composite z-score in test [8] is -0.305; in test [9], -2.05; in test [10], -0.0101; in [11], 1.73; in test [12], 0.779; in test [13], 0.702. For the same compound, the composite z-score in [14] was -0.27; in test [15] it was -1.57; in test [16], -1.4; in test [18], -0.722; in test [19] it was -0.372. In addition, the composite Z-score in test [2] was -0.414 (inactive). The z-score in test [17] was -1.08; in [20] it was -3.32 (inactive).

For the compound `CCOC(=O)C[C@H]1[C@H](OC(=O)c2ccc(-c3ccccc3)cc2)[C@@H](NC(=O)Cc2ccc(OC)cc2)c2cc(OCCCO)ccc2N1C(=O)c1ccccc1`, the composite z-score in [1] was 0.167; in [3], 0.15; in test [4] it was -0.135; in test [5], -0.0516; in test [6], 0.614; in [7] it was -0.105. Also, the composite z-score in test [8] is 0.264; in test [9], -0.348; in [10] it was 0.0776; in [11], 0.0013; in test [12] it was -0.483; in test [13], 0.0865. Further, the composite z-score in [14] was 0.44; in [15], 0.349; in test [16] it was 0.0164; in [18], 0.299; in test [19], 0.241. The composite Z-score in test [2] was 0.0175 (inactive). Also, the z-score in [17] is 0.188; in test [20], 0.785 (inactive).

Consider `COCCOC(=O)N1C(=O)[C@@]2(c3cc(C#CCC(C(=O)OC)C(=O)OC)ccc31)[C@H](C(=O)Nc1nc3ccccc3s1)[C@H]1C(=O)O[C@H](c3ccccc3)[C@H](c3ccccc3)N1[C@@H]2c1ccccc1OCCO`, for which the composite z-score in [1] was 0.893; in [3], -0.0343; in test [4] it was -0.0956; in [5], 0.559; in test [6], 1.9; in test [7], 0.581. The composite z-score in test [8] was 1.29; in test [9], -0.0859; in [10], 1.19; in test [11], 1.41; in test [12], 1.22; in test [13] it was 0.714. Also, the composite z-score amounted to 0.965 in [14]; 0.602 in [15]; 0.579 in test [16]; 0.275 in test [18]; 1.2 in [19]. The composite Z-score in [2] was 0.259 (inactive). Besides, the z-score is -2.07 in test [17] and -1.56 (inactive) in test [20].

For the origin of these results see PubChem BioAssay.
